Screens: PubChem BioAssay, National Center for Advancing Translational Sciences (NCATS)
Shown are actives, neighbours in structure and some others; about 22% of the full set was active somewhere.
LmPK inhibitor = inhibitors of Leishmania mexicana pyruvate kinase. purified LmPK, Kinase-Glo ATP luminescence, 1 h. Potency, µM (top dose mostly 57.5 µM), inactives show at the highest dose activity change, negative = inhibition, hits mostly inhibitors. 0.37% of 290,000 active. AID 1721; note: potency is the fitted concentration of half-maximal effect; % is set by controls: 0 for no effect and ±100 for the full control effect
Target sequence (Q27686 whole entry, looked up): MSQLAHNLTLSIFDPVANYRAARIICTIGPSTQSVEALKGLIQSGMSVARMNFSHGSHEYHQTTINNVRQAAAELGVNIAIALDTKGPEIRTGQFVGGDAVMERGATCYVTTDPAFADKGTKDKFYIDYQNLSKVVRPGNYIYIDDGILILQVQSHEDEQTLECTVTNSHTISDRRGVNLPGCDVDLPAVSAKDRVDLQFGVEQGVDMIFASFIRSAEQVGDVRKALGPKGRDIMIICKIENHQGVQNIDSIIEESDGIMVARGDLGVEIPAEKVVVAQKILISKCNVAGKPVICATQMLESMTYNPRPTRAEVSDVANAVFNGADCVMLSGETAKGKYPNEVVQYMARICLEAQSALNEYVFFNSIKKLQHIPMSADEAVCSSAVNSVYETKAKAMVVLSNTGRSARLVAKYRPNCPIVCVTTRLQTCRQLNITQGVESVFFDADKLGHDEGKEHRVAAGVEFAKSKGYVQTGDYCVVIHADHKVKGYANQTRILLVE
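Pyruvate kinase activity monitored as ATP production (luciferase luminescence). Conditions: 0.1 nM enzyme, 0.5 mM PEP, 0.1 mM ADP, 1 h, RT; normalized against uninhibited and no-enzyme wells.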
Shiga toxin inh = Shiga toxin inhibition. Vero cells, Shiga toxin protein synthesis inhibition reporter. inhibition, % at 38.7 µM. 9.2% of 290,000 active. AID 2315; in the data active = inhibition mostly above about 28%, no sharp cut-off; inactive = mostly below about 43%; note: 0% is about no effect
Pf growth 48h = P. falciparum growth inhibition at 48 hours (one generation); P. falciparum luciferase growth in erythrocytes, 48 h; 5.9% of 310,000 active; Potency, µM (titrated, usually from 28.7 µM), without a hit: top-dose activity change, negative = inhibition, most hits filed as inhibitors; note: potency is the fitted concentration of half-maximal effect; % is set by controls: 0 for no effect and ±100 for the full control effect
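Growth was read as firefly luciferase luminescence after a 48 h, 37 C, 5% CO2 exposure of compounds to reporter-bearing P. falciparum cultures (0.1% parasitemia, 2% hematocrit final) in Albumax-supplemented RPMI 1640.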
Pf growth 96h = P. falciparum growth inhibition at 96 hour, primary screen for plastid delayed-death inhibitors; P. falciparum luciferase reporter growth, 96 h; Potency, µM (doses to about 28.7 µM), for inactives: at the highest dose activity change, negative = inhibition, usual class: inhibitors; 6.9% of 320,000 active; AID 504834; note: potency is the fitted concentration of half-maximal effect; % is set by controls: 0 for no effect and ±100 for the full control effect
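Two parasite generations (96 h, 37 C, 5% CO2) of compound exposure in infected erythrocytes (0.05% parasitemia, 2% hematocrit). Luciferase-reporter P. falciparum; decreased luminescence indicates inhibited growth, aimed at apicoplast-acting delayed death.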
CHX counter = counter-screen for Shiga toxin inhibitors: cycloheximide protein synthesis inhibition; max response, %; cell reporter, cycloheximide protein synthesis inhibition counterscreen; 12% of 300,000 active; in the data active = max response mostly above about 13%, no sharp cut-off; inactive = mostly below about 14%; note: read at 38.3 µM for the half of the compounds with a filed dose; 0% is about no effect
Numbers without * were called inactive; u = inconclusive; x = not tested or not shown; [ ] = dose if it differs, or a comment. Unless noted, calls come from the whole dose curve; as a rule, active = well fitted inhibition curve with a large enough effect; inconclusive = small, poorly fitted or top-dose-only effect, or another doubt; inactive = no such curve, though single readings can be large or run the other way.

SMILES	LmPK inhibitor	Shiga toxin inh	Pf growth 48h	Pf growth 96h	CHX counter
Cn1c(CSCc2ccc(Cl)c(Cl)c2)n[nH]c1=S	-9.9%	20.2	6.5%	-12.0%	-3.8
CCCCc1ccc(-c2c(C#N)c(N)nc3c2CCCC3)s1	0.6%	-9.2	u	13.1µM*	0.9
CCOc1ccc(NC(=O)N(CCN2CCOCC2)Cc2ccc3c(c2)CCCN3CC)cc1	-4.8%	-7.3	u	73.4%	-3.0
O=C(/C=C/c1ccc2c(c1)OCO2)c1ccc(F)cc1	u	77.6*	0.1%	u	41.5*
O=C(c1ccc(Nc2nccc(-c3cc4ccccc4s3)n2)cc1)N1CCC(N2CCCC2)CC1	x	-16.1	x	x	-17.8
Cc1cc2oc(=O)cc(CN3CCCCC3)c2cc1O	2.2%	25.7	11.5%	39.0%	27.3*
O=c1[nH]cnc(O)c1C(c1ccc([N+](=O)[O-])cc1)c1c(O)nc[nH]c1=O	3.6%	x	29.5%	0.2%	-3.3
Cc1nn(-c2ccc(C(F)(F)F)cn2)c(C)c1Oc1ccccc1O	-0.9%	61.5	x	8.28µM*	23.2*
COc1ccccc1-c1cc2nc(C)c(CCC(=O)NC(C)CCc3ccco3)c(C)n2n1 (configuration not stated)	0.3%	-10.2	x	-21.8%	-4.7
COC(=O)[C@@]1(Cc2ccc(F)cc2)[C@H]2c3cc(C(=O)N4CCCC4)n(CCO)c3C[C@H]2CN1C(=O)c1ccccc1	1.2%	-15.0	3.7µM*	6.57µM*	-5.1
CN1CCN(C(=S)NC(=O)c2ccccc2Cl)CC1	2.8%	-5.9	0.0%	-22.0%	0.8
Oc1ccccc1CN1CCCC(N2CCc3ccccc3C2)C1 (configuration not stated)	-1.2%	x	9.28µM*	5.22µM*	-3.1
CCCCC1=CC2=CC(=O)C(C)(OC(=O)CC)C(=O)C2=CN1CCOC (configuration not stated)	-0.7%[11.5 µM]	-6.9	u	20.8%	-3.9
O=c1c(Cc2c(F)cccc2Cl)c(O)ccn1CCc1ccccn1	-0.4%	2.2	-5.0%	0.1%	-1.5
OCCCC1CCCN(Cc2cn[nH]c2-c2ccc(F)cc2F)C1 (configuration not stated)	-2.3%	-10.8	12.4%	7.38µM*	-3.3
COc1cc(/C=N/NC(=O)C2CC(=O)N(c3ccc(C)cc3)C2)cc(OC)c1OC (configuration not stated)	-10.0%	-4.4	-22.8%	12.1%	-3.8
Cc1c(O)nc(SCC(=O)Nc2cccc(C(F)(F)F)c2)n(-c2ccccc2)c1=O	-5.0%	-9.3	-8.3%	u	7.2
Cc1ccc(NC(=O)CN2C(=O)S/C(=C\c3ccc(C(=O)O)cc3)C2=O)cc1	-4.5%	x	9.0%	14.7µM*	-2.1
O=C(Nc1ccccc1Cl)c1ccn[nH]1	-6.9%	110.5	77.4%	74.4%	19.8*
O=C1C=C(c2ccccc2)C[C@@H](c2ccc(Cl)cc2)C1	x	x	2.62µM*	u	x
O=C(NCCc1ccccc1)c1cc2ncc(Br)cn2n1	-14.6%	45.9	34.2%	x	26.4*
COc1ccccc1Nc1nc(N)nc(CSc2nccn2C)n1	-0.7%	44.7*	22.1%	-18.2%	5.9
Cc1cccc(Nc2nc(N)nc(CSc3nccn3C)n2)c1	-4.0%	51.0*	105.0%	0.0%	10.8
Cc1ccc(OCC(=O)NC2=NCCS2)cc1	-20.1%	8.2	65.6%	-0.7%	24.7*
CCOc1ccccc1CNC(=O)Cn1ccc2cc(S(=O)(=O)N3CCCC3)ccc21	-5.6%	-7.0	u	13.1µM*	-0.2
SMILES	LmPK inhibitor	Shiga toxin inh	Pf growth 48h	Pf growth 96h	CHX counter
Cc1ccccc1Cn1c(=N)n(CC(=O)c2ccco2)c2ccccc21	8.3%	-20.3	u	14.7µM*	-3.8
CCN(CC)c1ccc2cc(C(=O)NCc3ccc(F)cc3)c(=N)oc2c1	-4.3%	-2.3	u	1.65µM*	10.2
CCOC(=O)c1ccc(N2C(=O)C(O)=C(C(C)=O)C2c2ccc([N+](=O)[O-])cc2)cc1 (configuration not stated)	4.2%	-6.2	14.0%	-14.0%	-1.7
O=C(N/N=C/c1ccccc1C(F)(F)F)c1ccc(O)cc1	2.1%	69.3*	125.4%	143.7%	25.5*
O=C(CSc1ncnc2c1cnn2-c1ccc(F)cc1)NC1CCCC1	-5.4%	19.5	49.3%	36.3%	-2.7
Nc1ccc(S(=O)(=O)Nc2ccccc2)cc1	x	x	-8.4%	-0.5%	x
COc1cc(C(CCN2CCCC(C)C2)c2c(OC)cc(OC)c3c2OC(=O)CC3c2ccc(N(C)C)cc2)cc(OC)c1OC (configuration not stated)	0.6%	-13.2	9.28µM*	10.4µM*	10.0
CCN1CN(Cc2ccco2)CNC1=S	-1.9%	6.6	-12.2%	31.0%	-2.0
CC(=O)N/N=C\c1cccc(OC/C=C/c2ccccc2)c1	0.1%	158.6*	194.0%	-12.9%	58.6*
C=CCN1c2ccccc2[C@]23C[C@@H](C(=O)OC)N(S(=O)(=O)c4ccc5c(c4)OCCN5C)C2=NC(C(=O)OC)=C(C(=O)OC)[C@H]13	-1.1%[11.5 µM]	x	x	x	x
COc1ccc(CC(=O)NC(C)c2ccc(S(N)(=O)=O)cc2)cc1S(=O)(=O)N1CCOCC1 (configuration not stated)	-5.8%	-19.8	-9.6%	-34.8%	-4.5
O=C(CSc1n[nH]c(-c2cc(Cl)ccc2Cl)n1)NCCN1C(=O)CSC1=O	-8.7%	-5.3	14.3%	16.4%	-1.0
Cn1c(SCc2ccccc2)nnc1-c1cccs1	-2.4%	80.6*	42.7%	-9.4%	31.5*
CCOc1ccc(-c2nc(C#N)c(N3CCN(CC)CC3)o2)cc1	-1.3%	-23.4	-9.0%	223.6%	-9.0
Cc1nc2c(sc(=S)n2Cc2ccco2)c(=O)n1CC(=O)Nc1cc(F)ccc1F	-3.2%	-3.8	-25.3%	u	4.7
COc1ccc(-c2nc(-c3ccncc3)no2)cc1	-8.7%	88.4*	58.3%	101.2%	53.1*
CC(C)c1nc2cc(C(=O)N(C)Cc3ccc(F)cc3)ccc2o1	-10.5%	80.3*	8.8%	u	42.5*
CCC1=C(OC(=O)N(CC)CC)N2C(=O)OC(=NCC3CC3)[C@]2(Cc2ccccc2)[C@H]2C1=CC[C@H]1C(=O)N(C)C(=O)[C@H]12	1.4%	-7.0	10.4µM*	9.28µM*	-3.7
CCOc1ccc(C)cc1S(=O)(=O)n1nc(C)cc1C	1.1%	17.6	18.4%	9.5%[5.75 µM]	-5.5
Cc1ccc(/C(O)=C2\C(=O)C(=O)N(C)C2c2ccc(F)cc2)cc1 (configuration not stated)	0.0%	-5.0	63.8%	u	-2.0
CCCc1ccccc1OCCNC(=O)c1cc(=O)n(C)c(=O)n1C	-0.3%	-7.7	-2.3%	39.6%	-2.8
